# Where “and” joins values, the source holds several entries; their conditions need not be identical. Identical values can stand only once. Records with an inconclusive call do not appear. Where a call stands in place of a potency, no number is given. Calls of active or inactive are those of the source. The call rests on the fitted dose curve; in most records, active means well fitted cell-killing curve with a large enough effect in the repeat runs; inconclusive means weak or mixed curves, or effect the other way; inactive means flat fitted curve, though single readings scatter.
# Test: qHTS assay to identify small molecule antagonists of the androgen receptor (AR) signaling pathway using the MDA cell line - cell viability counter screen (AID 743041; further: nearly all actives have a fitted effect of over 45% in size)
# Conditions: MDA-kb2 viability, CellTiter-Fluor, 16 h, cells co-treated with R1881 androgen agonist; series mostly up to 70.3 µM
# Source text: National Center for Advancing Translational Sciences [NCATS]
# NIH Chemical Genomics Center [NCGC]
# U.S. Environmental Protection Agency [EPA]
# National Institutes of Environmental Health Sciences [NIEHS]
# National Toxicology Program [NTP]
# U.S. Food and Drug Administration [FDA]
# Androgen receptor (AR), a nuclear hormone receptor, plays a critical role in AR-dependent prostate cancer and other androgen related diseases. Endocrine disrupting chemicals (EDCs) and their interactions with steroid hormone receptors like AR may cause disruption of normal endocrine function as well as interfere with metabolic homeostasis, reproduction, developmental and behavioral functions. To identify the compounds that inhibit AR signaling, MDA-kb2 AR-luc cell line (from ATCC, deposited by Wilson et al.) was used to screen the Tox21 10K compound library. MDA-kb2 AR-luc cell line is human breast carcinoma cell line that was stably transfected with a luciferase reporter gene under control of the MMTV promoter containing response elements for both androgen receptor (AR) and glucocorticoid receptor (GR). The cytotoxicity of the Tox21 compound library against the MDA-kb2 AR-luc cell line was tested in parallel by measuring the cell viability using CellTiter-Fluor assay (Promega, Madison, WI) in the same wells.
# Tox21 Assay Protocol Summary:
# MDA-kb2 AR-luc cells were dispensed at 3,000 cells/4 uL/well of culture medium into white wall/solid-bottom 1536-well plates using a Multidrop Combi (ThermoFisher Scientific, Waltham, MA) dispenser. After the assay plates were incubated at a 37C and 0% CO2 for 5 hr, 23 nL of compounds dissolved in DMSO, positive controls or DMSO only was transferred to the assay plate by a Pintool station (Kalypsys, San Diego, CA), followed by addition of 1 uL of agonist (R1881) in culture medium using a Bioraptr Flying Reagent Dispenser (FRD) workstation (Beckman Coulter, Indianapolis, IN, USA). The plates were incubated at a 37C and 0% CO2 for 16 h. After 15.5 h incubation, 1uL of CellTiter-Fluor reagent (Promega) was added using a Bioraptr FRD to each plate for measuring cytotoxicity. The fluorescence intensity was quantified on a ViewLux plate reader (PerkinElmer, Shelton, CT) following 30 min incubation at 37C and 0% CO2.
# Potency means the concentration at half of the fitted maximal effect.
row,Compound,Potency
1,CC(=O)NNc1ccccc1,inactive
2,CCC1(CC)C(=O)NC(=O)NC1=O,inactive
3,Cc1ccc(N)c(C)c1,inactive
4,SCc1ccccc1,inactive
5,O=C(N[C@H]1CN2CCC1CC2)c1ccc2c(c1)OCCO2,inactive
6,CCOC(=O)c1cn2nc(OP(=S)(OCC)OCC)cc2nc1C,inactive
7,Oc1cccc(Cl)c1,inactive
8,C[C@]12C=CC3=C4CCC(=O)C=C4CC[C@H]3[C@@H]1CC[C@@H]2O,inactive
9,O=C(Cl)OCCOCCOC(=O)Cl,inactive
10,CN1C[C@H](C(=O)N[C@]2(C)O[C@@]3(O)[C@@H]4CCCN4C(=O)[C@H](Cc4ccccc4)N3C2=O)C=C2c3cccc4[nH]cc(c34)C[C@H]21,inactive
11,C[CH2][Hg][S]c1ccccc1C(=O)O,9.87 µM (active) and 8.63 µM (active)
12,Cc1cccc(C)c1NC1=NCCCS1,inactive
13,CCOC(=O)c1cncn1C(C)c1ccccc1 (stereo not given),inactive
14,CCCN(CCOc1c(Cl)cc(Cl)cc1Cl)C(=O)n1ccnc1,inactive
15,NC(=S)c1c(Cl)cccc1Cl,inactive
16,CCOC(=O)NC(O)C(Cl)(Cl)Cl (stereo not given),inactive
17,CCCC(C)(COC(N)=O)COC(=O)NC(C)C (stereo not given),inactive
18,CC[N+]1(CCOC(=O)C(O)(c2ccccc2)c2ccccc2)CCCCC1,inactive
19,CC[N+]1(C)CCCC(OC(=O)C(O)(c2ccccc2)c2ccccc2)C1 (stereo not given),inactive
20,CN(C1CCCCC1)C1CCCCC1,inactive

row,Compound,Potency
1,CC(=O)OC(c1ccccc1)C(Cl)(Cl)Cl (stereo not given),inactive
2,C=CC(C)(CCC=C(C)C)OC(=O)c1ccccc1N (stereo not given),inactive
3,C[C@H](N)[C@H](O)c1ccc(O)c(O)c1,inactive
4,Cc1nnc(-c2ccccc2)c(=O)n1N,inactive
5,O=C(O)C(F)(F)C(F)(F)C(F)(F)C(F)(F)C(F)(F)C(F)(F)C(F)(F)C(F)(F)F,inactive
6,CCCCC(CC)CO[N+](=O)[O-] (stereo not given),inactive
7,NP(N)(=O)NC(=O)c1ccc(F)cc1,inactive
8,O=C(NCNC(=O)NC1C(=O)NC(=O)N1CO)NC1C(=O)NC(=O)N1CO (stereo not given),inactive
9,O=C=NC1CCCCC1,inactive
10,C=CCc1ccccc1O,inactive
11,CN[C@@H](C)[C@H](O)c1ccccc1,inactive
12,COC(=O)C1(O)c2ccccc2-c2ccccc21,inactive
13,Nc1c(Br)cc(Br)c2c1C(=O)c1ccccc1C2=O,inactive
14,O=C(CCl)CCl,inactive
15,CCCC1CCCCN1 (stereo not given),inactive
16,CCCN(CCC)c1c([N+](=O)[O-])cc(C(C)C)cc1[N+](=O)[O-],inactive
17,NCCc1cc(O)c(O)cc1O,inactive
18,CCOP(=S)(OCC)SCSc1cc(Cl)ccc1Cl,inactive
19,CCOP(=O)(SC(C)CC)N1CCSC1=O (stereo not given),inactive
20,OCCSSCCO,inactive
